mHTT CaM bind – mutant huntingtin-calmodulin interaction inhibitors – biochemical, AlphaScreen, primary screen; P42858; AlphaScreen His-mHTT/GST-CaM binding, luminescence; inhibition, % at 15 µM; hit rate 3.6% among 190,000;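 note: 0% = both proteins with DMSO and 100% = one protein alone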
Pf apPOL inh – Pf-apPOL inhibitors, biochemical, fluorescence; Plasmodium falciparum apicoplast DNA polymerase (apPOL); Recombinant Pf-apPOL, molecular beacon fluorescence, 1.5 h; inhibition, % at 10 µM; hit rate 0.25% among 210,000
Numbers without * were called inactive; · = no result shown; ! = not confirmed by another sample. Compounds with a hit are over-represented: about 3.6% of the library has one in this group of screens. Cut-off read from the data, not from the text of the source: active = inhibition above about 50%; inactive = the rest.

SMILES	mHTT CaM bind	Pf apPOL inh
Cc1cc(C)c(S(=O)(=O)N=C2C=C(Br)C(=O)c3ccccc32)cc1C	41.0	2.5
O=C(O)c1ccc(Nc2nc(-c3cccnc3)cs2)cc1	-4.5	-4.3
COc1ccccc1OCC(=O)N(CCn1cccn1)c1nc2c(Cl)cccc2s1	-14.1	-1.6
COc1ccc(N(CC(=O)Nc2ccc(Cl)cc2C)S(=O)(=O)c2ccccc2)cc1	1.8	-5.2
COc1ccc(C(NC(C)=O)c2ccc3cccnc3c2O)cc1OC (centres undefined)	100.0*	-24.2
O=C(Nc1nnc(C2CC2)o1)c1ccc(S(=O)(=O)N2CCCc3ccccc32)cc1	67.0*!	-116.3
Cc1ccc(CN2C(=O)c3ccccc3C2C(=O)NCCCN(C)C2CCCCC2)cc1 (centres undefined)	-6.0	-15.2
CCCn1ncc(N2CCC(C(=O)Nc3cc(C)ccc3OC)CC2)cc1=O	77.3*	-1.6
Cc1cc(C2CCCCC2)ccc1O	2.6	-2.4
COc1ccc(-c2ccc([C@H]3[C@@H]4C=CCC[C@@]4(C)C(=O)N3Cc3ccccc3)c(F)c2)cc1OC	37.0	-0.4
Cc1ccccc1-n1nc2c(c1NC(=O)C1CCCCC1)CSC2	52.0*	-14.9
Cc1ccc(C2CC(c3cccs3)=NN2C(=O)CN(C)C(=O)C2CCCC2)cc1 (centres undefined)	60.8*	-0.9
Cc1ccc(S(=O)(=O)Nc2ccccc2-c2ccccc2)cc1	-28.8	-52.3
COc1ccc(CN([C@H](CO)CC(C)C)S(=O)(=O)N(Cc2ccccc2)[C@H](CO)CC(C)C)cc1	97.8*	-1.2
O=C1OC(c2ccccc2)=N/C1=C/c1cccc(F)c1	1.0	-5.1
Cn1cc(C(=O)NCCc2c[nH]c3ccccc23)c2nn(-c3ccccc3)c(=O)c-2c1	36.5	-10.1
COC(=O)Cc1cc(OC)c(OC)cc1[N+](=O)[O-]	0.9	-0.9
Cc1cc(C)n2nc(SCc3c(F)cccc3Cl)nc2n1	14.0	-8.0
Nc1nnc(-c2ccccc2)s1	-8.2	2.6
CCn1cc2c(c1-c1ccc(OC)cc1)c(=O)n(C)c(=O)n2C	3.0	54.1*
CC1=NOC(=O)/C1=C/c1ccc(OCc2ccc(C)cc2)c(Cl)c1	33.0	-4.9
CCOC(=O)c1ccc(NC(=O)c2nc(C)n(C3CCN(C(C)=O)CC3)c2C)cc1	30.1	-4.8
CC1=NOC(=O)/C1=C/c1ccccc1OCc1ccccc1Cl	4.0	-1.6
NS(=O)(=O)c1cc(C(=O)N2CCc3ccccc32)c(Cl)cc1Cl	60.0*	-2.0
O=C(Nc1nc(-c2ccccc2)cs1)c1ccncc1	8.3	-13.1
SMILES	mHTT CaM bind	Pf apPOL inh
CC(=O)Nc1ccc2c(c1)CCC2	·	-7.2
Cc1noc(C)c1C1CCCN1C(=O)Cc1ccc(F)cc1Cl (centres undefined)	-2.4	-4.9
O=C(CSc1nnc(-c2ccco2)c(-c2ccco2)n1)Nc1ccc(C(=O)O)cc1	29.0	4.3
CC(C)S(=O)(=O)Nc1ccc2c(c1)CN(C(=O)c1ccco1)CC2	-4.2	-5.1
COc1cc(OC)cc(C(=O)Nc2sc3c(c2C(N)=O)CCCCCC3)c1	-1.1	1.7
c1cc(CN2CCCC(c3n[nH]c(C4CC4)n3)C2)ccn1 (centres undefined)	-5.3	-2.3
O=C(Nc1nnc(-c2ccc(Br)s2)o1)c1cccs1	6.2	-27.4
O=C(c1cccs1)N1CCN(c2cc(N3CCCCCC3)c(F)cc2[N+](=O)[O-])CC1	59.7*	-10.7
COc1ccc(NC(=O)c2cnn3c(C(F)(F)F)cc(-c4cccs4)nc23)c(OC)c1	17.0	-3.6
COc1ccc(C=Nc2ccc(O)cc2)c(OC)c1	71.0*	-7.2
CCc1cc(-c2n[nH]c(C)c2-c2ccccc2)c(O)cc1O	68.6*	0.3
Cc1nnc(NC(=O)c2ccc(S(=O)(=O)N3CCCC(C)C3)cc2)o1 (centres undefined)	24.0	-4.2
Nc1ccccc1S(=O)(=O)Nc1cccc2cccnc12	100.0*	-18.7
O=C(Nc1cccc(Cl)c1)c1ccc(F)c(S(=O)(=O)NC2CCCC2)c1	-1.0	0.3
CCCn1c(=O)c(N2CCN(C(=O)c3ccc(Cl)cc3)CC2)nc2ccccc21	-12.3	0.1
O=C(O)c1cccc(N=Cc2cccc([N+](=O)[O-])c2O)c1	-3.0	83.0*
O=[N+]([O-])c1ccc(NCCCNS(=O)(=O)c2ccc(Cl)cc2)c(C(F)(F)F)c1	53.0*	6.8
CN(C)c1ncncc1N1CCC(C(=O)N2CCCC2)CC1	-4.7	4.5
CCC(=O)N(C)CC(=O)N1N=C(c2cccs2)CC1c1ccc(Cl)cc1 (centres undefined)	43.9	-8.4
C[N+](C)(C)CC(O)COc1ccc(C23CC4CC(CC(C4)C2)C3)cc1 (centres undefined)	24.2	-9.9
CCCNC(=O)c1cn2c(n1)CCC(c1ccc(OC)cc1)C2 (centres undefined)	-2.1	-7.9
CCC[C@H]1[C@@H](OC(=O)NCc2ccc(C(F)(F)F)cc2)CC[C@@]23CCCN2C(=O)CCC[C@@H]13	78.5*	-19.0
CN1CCC(N(C)C(=O)c2cc3c(-c4ccccc4)nn(-c4ccccc4)c3s2)CC1	99.9*	-1.1
COc1ccc(-c2cc(C(F)(F)F)n3nc(C(=O)O)c(Cl)c3n2)cc1	64.0*	-5.3
Cc1ccc(NC(=O)CSc2nc3c([nH]c4ccccc43)c(=O)n2C)cc1Cl	18.0	0.1
SMILES	mHTT CaM bind	Pf apPOL inh
CC(=O)Nc1ccc(-c2cn(Cc3ccccc3)cn2)cc1	7.3	-1.0
CC(C)C1C(=O)N(Cc2cn(CCC3OCCO3)nn2)CCS(=O)(=O)N1Cc1ccc(-c2cccc(N(C)C)c2)cc1 (centres undefined)	67.7*	-0.7
O=C1CCCC2=C1C(c1cccnc1)Nc1ccc(C(=O)c3ccccc3)cc1N2 (centres undefined)	9.9	-1.5
CC12CC3CC(N)(C1)CC(CO)(C3)C2 (centres undefined)	0.6	1.1
Cc1ccc(C(=O)N2CCC(CCNS(=O)(=O)c3ccc(C)cc3)CC2)cc1	36.9	-4.2
CCCC(=O)NC(/C=C/c1ccccc1)c1cc([N+](=O)[O-])c2cccnc2c1O (centres undefined)	12.0	5.6
COc1ccc(C2CC(O)(c3ccccc3)Oc3cc(OC)c(OC)c(OC)c32)cc1 (centres undefined)	86.3*	-1.5
O=C(C[n+]1ccc2ccccc2c1)c1cc2ccccc2oc1=O	84.6*	1.1
Cn1cccc1CN(Cc1cccs1)C(=O)CSCc1ccccc1	-7.9	-4.6
COc1cccc(NC(=O)c2cc3c(n2C)CCN(Cc2ccc(F)cc2)C3)c1	25.9	-5.6
Cc1[nH]nc(-c2ccc(OC(C)C)cc2O)c1Oc1ccccc1	67.0*	6.7
N#CC1=C(N)OC2=C(C(=O)CC(c3ccco3)C2)C1c1ccc(OCc2ccccc2F)cc1 (centres undefined)	12.0	0.1
CCOC(=O)CNC(=O)CN1CCN(c2ccc(C(C)C)cc2)C1=O	-9.1	-14.1
CCn1ccc2c(cc(C(=O)Nc3ccc(Cl)cc3C)n2C)c1=O	-4.8	-2.4
COc1ccc(OC)c(Nc2ncc3c(n2)CCN(Cc2cccc(F)c2F)C3)c1	16.6	-1.6
